A selection: hits, their analogues and other compounds. The true share with any hit is near 2.4%.
EP2 modulator = modulates human prostaglandin E2 receptor EP2 signaling. induction, % at 25 µM. EP2-expressing cells, cAMP HTRF FRET, PGE2 co-stimulation. 260,000 tested, 0.83% active;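 active = compounds whose cAMP rise, as percent of the full-agonist control response, exceeds 60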;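 also: rat C6 glioma line stably carrying human EP2 under a CMV promoter; the protocol text gives 20 µM as final concentration; 100% = response of wells given 1 µM PGE2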
S1P3 antag = S1P3 (human) receptor antagonism | Q99500 | CHO S1P3 NFAT-BLA reporter, FRET fluorescence, antagonist mode | inhibition, % at 4.98 µM | 170,000 tested, 0.27% active;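 active = inhibition above the plate cutoff, the mean inhibition of test wells on that plate plus 3 SD, cut at about 28% in these data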;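 also: cells challenged with S1P at its EC80 of 0.8 µM; blue over green emission ratio from cleaved BLA substrate after 4 h stimulation; 0% = S1P-stimulated wells and 100% = unstimulated DMSO-only wells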
S1P4 antag = human S1P4 receptor antagonism; O95977; S1P4-expressing cells, antagonist mode, reporter read-out; inhibition, % at 4.98 µM; 220,000 tested, 0.26% active; in the data active = inhibition above about 29%;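 also: 0% = wells stimulated with agonist and 100% = vehicle wells without agonist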
Target sequence (O95977 whole entry, looked up): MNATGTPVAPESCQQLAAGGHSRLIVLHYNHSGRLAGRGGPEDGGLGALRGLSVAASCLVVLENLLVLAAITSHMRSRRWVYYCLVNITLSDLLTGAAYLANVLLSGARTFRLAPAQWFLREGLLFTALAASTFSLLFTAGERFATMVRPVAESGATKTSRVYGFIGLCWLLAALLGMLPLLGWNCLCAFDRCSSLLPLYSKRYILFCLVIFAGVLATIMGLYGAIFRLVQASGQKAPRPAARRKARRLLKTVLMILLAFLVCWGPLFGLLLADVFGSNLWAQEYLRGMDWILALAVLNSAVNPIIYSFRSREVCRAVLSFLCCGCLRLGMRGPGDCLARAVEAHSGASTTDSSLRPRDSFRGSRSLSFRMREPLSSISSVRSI
EP2 antag = EP2 receptor (human) inhibition | inhibition, % at 25 µM | 260,000 tested, 0.52% active | C6 glioma cells expressing human EP2, cAMP TR-FRET; cells stimulated with saturating PGE2 | P43116;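 active = percent inhibition above 40 after rounding to a whole number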;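 also: rat C6 glioma host cells with rolipram phosphodiesterase inhibitor present; the protocol text gives 20 µM as final concentration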
S1P4 agonist = agonists of human S1P4 receptor | O95977 | S1P4-expressing cell line, agonist reporter assay | activation, % at 4.98 µM | 220,000 tested, 0.35% active; in the data active = activation above about 11%;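 also: 0% = DMSO vehicle and 100% = reference agonist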
Insulin prom inh = TRM-6 insulin promoter activity inhibition. 130,000 tested, 0.9% active. TRM-6 cells (human fetal islet line), insulin promoter-eGFP reporter, imaging; reporter expression induced with tamoxifen. inhibition, % at 2 µM;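 active = inhibition above the mean plus 3 SD, with well images judged a real hit on visual review, cut at about 60% in these data, passing the limit was not always enough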
S1P4 antag cf = confirmation of human S1P4 receptor antagonists. shares compounds with S1P4 antag. S1P4-expressing cell line, antagonist mode, reporter read-out. inhibition, % at 4.98 µM. 520 tested, 71% active. AID 1524; in the data active = inhibition above about 30%
S1P1 antagonist = blocks human S1P1, counter-screen for S1P4 antagonists; shares compounds with S1P4 antag; cell-based S1P1 antagonist counterscreen, inhibition; inhibition, % at 4.98 µM; 520 tested, 37% active; AID 1564; in the data active = inhibition above about 40%;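 also: receptor stimulated with S1P near its EC80; 0% = agonist stimulated wells and 100% = vehicle only wells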
* marks the source's active call; other numbers are inactive results; nt = no result given.

SMILES	EP2 modulator	S1P3 antag	S1P4 antag	EP2 antag	S1P4 agonist	Insulin prom inh	S1P4 antag cf	S1P1 antagonist
COc1cc(NC2CCCCC2O)c2nc(-c3ccc(Cl)cc3)ccc2c1 (stereo unspecified)	28	25	30*	16	0	nt	65*	62*
CC(=O)Nc1nonc1NC(C)=O	-6	-66	-5	7	-1	-93	nt	nt
COc1ccccc1-c1cc(C(F)(F)F)nc(S(C)(=O)=O)n1	39	nt	68*	nt	-2	9	86*	6
COc1ccc(CCNC(=O)C2CCN(Cc3nc(-c4cccc(Cl)c4)oc3C)CC2)cc1OC	-13	-12	30*	nt	-2	nt	4	-10
CC1CC(C)(C)Nc2ccc(N=O)cc21 (stereo unspecified)	-59	0	37*	10	-1	-158	50*	16
CC1(C)Oc2ccc(C(=O)N3CCCC3)cc2N(CC(=O)N2CCCCC2)C1=O	3	nt	nt	9	nt	nt	nt	nt
COc1ccc(CN2CC(CN3CCOCC3)c3ccccc32)cc1CO (stereo unspecified)	-35	nt	nt	9	nt	nt	nt	nt
Cc1ccc(-c2nc(NC(=O)c3nn(C)cc3[N+](=O)[O-])sc2C)cc1	-60	nt	78*	22	-8	-196	115*	-10
Cc1ccc(NN2C(=O)C=C(c3ccc(Cl)cc3)C2=O)cc1	-33	nt	31*	40*	-3	4	92*	21
CN1[C@@H](C(=O)N2CCN(c3ccc(F)cc3)CC2)C[C@@H](c2ccco2)NS1(=O)=O	-10	nt	nt	nt	nt	nt	nt	nt
Cc1ccc2[nH]c(=O)c(CN(Cc3ccc(F)cc3)C(=S)NCCCN(C)C)cc2c1	-56	nt	nt	34	nt	nt	nt	nt
COc1ccccc1NC(=O)C1=C(C)NC2=C(C(=O)CCC2)C1c1ccc(O)cc1 (stereo unspecified)	8	nt	nt	13	nt	nt	nt	nt
CCc1nn(CC(=O)NC2CCCCC2)c(=O)c2cc3occc3n12	-27	nt	nt	4	nt	nt	nt	nt
CC(NC(=O)Cn1ncc(Cl)c(Cl)c1=O)C12CC3CC(CC(C3)C1)C2 (stereo unspecified)	-48	-10	51*	22	-2	-29	-19	-11
C=C(C)CSc1nc2c(c(=O)n(C)c(=O)n2C)n1Cc1ccccc1	50	nt	nt	8	nt	nt	nt	nt
Cc1ccc2cc(CN(C(=O)Nc3ccccc3F)C3CCCCC3)c(=O)[nH]c2c1C	-36	nt	nt	13	nt	nt	nt	nt
O=C(Nc1ccc(-c2nn3cnnc3s2)cc1)c1cccs1	-4	nt	nt	9	nt	nt	nt	nt
Cn1ncc(Br)c1C(=O)Nc1ccc(F)cc1F	-9	nt	4	10	-2	45	nt	nt
COc1ccc(CCNC(=O)c2ccccc2NC(=O)c2ccco2)cc1OC	-5	10	30*	13	0	8	8	1
Cc1nc2sc3c(c2c2nn(CC(=O)NC(C)(C)C)c(=O)n12)CCC(C)C3 (stereo unspecified)	-36	nt	nt	nt	nt	nt	nt	nt
O=C(Nc1nc2ccccc2c(=O)s1)c1ccco1	2	3	30*	6	0	nt	27	-17
CC(=O)n1cc(N(C(=O)CCl)c2ccccc2)c2ccccc21	4	13	42*	4	0	nt	100*	40
O=C(Nc1cccc(-c2nc3ccccc3s2)c1)c1cc(-n2cnnc2)ccc1Cl	-14	nt	31*	21	1	nt	16	4
O=C(Cn1nc(-c2nccc3ccccc23)oc1=O)N1CCCCC1	-44	nt	nt	nt	nt	nt	nt	nt
CCOC(=O)Nc1sc2c(c1C(N)=O)CCC(C)C2 (stereo unspecified)	4	-4	-27	11	2	nt	nt	nt
CCCCc1ccc(/C=C2\C(=O)c3ccccc3C(O)=C2C(=O)OCC)cc1	33	nt	36*	11	-1	nt	68*	22
COc1ccc(C(NC(=O)c2cnc(SC)nc2)c2ccncc2)cc1 (stereo unspecified)	10	nt	nt	12	nt	nt	nt	nt
CC(=O)Nc1ccc(OC(=O)c2ccc(Br)c([N+](=O)[O-])c2)cc1	-33	-16	48*	3	-2	nt	68*	35
